Results reported in PMC4336329 (PLoS ONE, 2015).
About 14,000 (4.5%) of roughly 310,000 compounds showed an effect of 50% or more. The effect is printed as a negative number. Many of the other results were omitted from the sample, so strong results are more common in it than they were.

biological target: human ether-à-go-go-related gene (hERG) potassium channel (human, UniProt Q12809); test: primary screen, population patch clamp on CHO cells stably expressing hERG; higher = less effect of the substance
Sequence (Q12809 whole entry, looked up): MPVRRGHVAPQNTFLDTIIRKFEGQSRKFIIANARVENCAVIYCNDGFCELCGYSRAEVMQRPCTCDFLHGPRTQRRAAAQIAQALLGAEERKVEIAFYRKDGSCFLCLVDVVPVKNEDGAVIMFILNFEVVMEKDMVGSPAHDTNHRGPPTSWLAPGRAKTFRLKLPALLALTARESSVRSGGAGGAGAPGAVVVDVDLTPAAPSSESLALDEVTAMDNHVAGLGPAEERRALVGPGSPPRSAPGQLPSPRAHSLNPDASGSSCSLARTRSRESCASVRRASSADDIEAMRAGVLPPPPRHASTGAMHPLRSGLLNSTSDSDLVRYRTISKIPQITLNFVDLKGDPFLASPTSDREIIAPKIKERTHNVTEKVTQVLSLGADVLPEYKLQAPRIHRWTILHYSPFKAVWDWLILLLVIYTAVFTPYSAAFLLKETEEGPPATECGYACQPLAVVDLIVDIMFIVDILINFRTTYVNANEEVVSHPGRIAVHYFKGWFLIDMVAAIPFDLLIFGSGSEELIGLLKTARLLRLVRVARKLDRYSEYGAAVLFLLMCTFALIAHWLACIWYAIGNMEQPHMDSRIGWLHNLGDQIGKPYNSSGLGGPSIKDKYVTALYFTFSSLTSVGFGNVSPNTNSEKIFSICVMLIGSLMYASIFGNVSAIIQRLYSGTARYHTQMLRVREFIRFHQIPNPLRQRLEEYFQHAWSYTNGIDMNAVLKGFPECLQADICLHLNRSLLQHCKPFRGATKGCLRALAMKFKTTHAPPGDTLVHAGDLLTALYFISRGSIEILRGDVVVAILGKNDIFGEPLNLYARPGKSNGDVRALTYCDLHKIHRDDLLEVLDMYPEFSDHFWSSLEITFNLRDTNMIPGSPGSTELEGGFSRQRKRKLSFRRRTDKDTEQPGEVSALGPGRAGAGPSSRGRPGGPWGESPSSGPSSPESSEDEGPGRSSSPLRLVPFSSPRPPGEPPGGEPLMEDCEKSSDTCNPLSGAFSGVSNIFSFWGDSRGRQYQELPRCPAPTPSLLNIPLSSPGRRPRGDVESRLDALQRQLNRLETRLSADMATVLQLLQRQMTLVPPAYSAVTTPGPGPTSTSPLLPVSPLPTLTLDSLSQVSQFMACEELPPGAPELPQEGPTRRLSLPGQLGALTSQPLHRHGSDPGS
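Note: peak tail current of the secondary pulse compared with the same well before compound.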

Compound | hERG current change (%, negative = inhibition) at 10uM [%]
COc1ccc(C2NN=C(c3ccc(C)cc3)S2)cc1 (stereo not shown) | 4.2
Cc1oc2c(O)c(O)ccc2c(=O)c1-c1ccc(Cl)cc1 | -11.3
O=C(COC(=O)Cc1cn2ccsc2n1)Nc1nc2ccccc2s1 | 8.88
CCOC(=O)c1cc2c(ccn2-c2ccc(F)cc2)n1CC(=O)N1CCN(C(=O)c2ccco2)CC1 | -26.1
CC(C)(C)N(Cc1cc2ccccc2[nH]c1=O)C(=O)C1CCCCC1 | -11.9
Cc1ccc(C)c(OCC(O)CN2CCN(CCN3C(=O)c4cccc5cccc(c45)C3=O)CC2)c1.Cl (stereo not shown) | -67.3
CC(=O)c1cccc(NC(=O)c2cc(-c3cccs3)on2)c1 | 27
CN1CCN(c2ncnc3c2cnn3C)CC1 | 19.5
CCn1cc(C(=O)NCc2cccc(C(F)(F)F)c2)c(=O)c2ccc(C)nc21 | 2.71
Cc1cc(S(=O)(=O)NCc2ccco2)c(C)cc1Cl | 14.1
COc1cc(NC(=O)CN2CCCCCC2)cc(OC)c1 | 5.28
Cc1oc(-c2ccc(Cl)cc2)nc1CS(=O)CC(=O)NCCCN1CCCC(C)C1 (stereo not shown) | -36.8
O=Cc1ccc2oc3nc4n(c(=O)c3c(=O)c2c1)CCCS4 | -35.7
COc1ccc(OCCCC(=O)Nc2nncs2)cc1 | 0.955
O=C(NC1CCSc2ccccc21)c1ccc(Cl)c(S(=O)(=O)N2CCOCC2)c1 (stereo not shown) | 7.48
Cc1ccc2c(c1)nnn2C1CCN(CC(=O)NCc2ccccc2F)CC1 | -59.9
CC(C)C(=O)c1cn(Cc2ccc(C#N)cc2)c2ccccc12 | -75.6
COc1cccc(/C=C/C(=O)NNC(=O)c2ccncc2)c1 | -20.5
CCCSc1cc(Cl)nc(N)n1 | -9.06
O=C(NCCN1CCOCC1)c1ccc(Cl)c(S(=O)(=O)N2CCCCC2)c1 | -58.3
O=C(c1ccc2ccccc2c1)N1CCCC1 | 19.2
COc1cc(-c2nc3cccc(C)n3c2NCC2CCCO2)ccc1O (stereo not shown) | -51.4

Compound | hERG current change (%, negative = inhibition) at 10uM [%]
Cc1nnc2ccc(-c3cccc(NC(=O)c4ccc(Br)o4)c3)nn12 | -75.8
CC(=O)C1=C(O)C(=O)N(c2ccc(O)cc2)C1c1ccc(Cl)cc1 (stereo not shown) | 17.4
CCC1(C)Cc2c(sc3nc(NN)n(C)c(=O)c23)CO1 (stereo not shown) | 13.4
CS(=O)(=O)N(Cc1ccccc1)c1ccccc1C(=O)N1CCN(c2ccccc2)CC1 | -46.6
O=C(N/C(=C/c1ccc(Br)cc1)C(=O)N1CCOCC1)c1ccc(Br)o1 | -70.2
COc1ccc(OC)c(-c2nc(C(=O)NCC3CCCO3)cc3c2[nH]c2ccccc23)c1 (stereo not shown) | -59.1
CCN(CC)CCN1C(=O)C(=O)/C(=C(/O)c2c(C)[nH]c(C(=O)OC)c2C)C1c1ccccc1OC (stereo not shown) | 20.8
Cc1ccc(CNC(=O)c2cccc3c2C(=O)c2ccc(N4CCCCC4)cc2S3(=O)=O)cc1 | -6.76
CN(C)c1ccc(/C=C(\NC(=O)c2ccccc2)C(=O)NCCN2CCOCC2)cc1 | -19.9
COc1ccc(NC(=O)Nc2ncn(Cc3cccc(C(F)(F)F)c3)n2)cc1OC | -32.5
Cc1ccccc1C(=O)NC1CC2CCCC(C1)N2Cc1ccc(Cl)cc1 (stereo not shown) | -71
Cc1cc(=O)nc2c3ccccc3n(CC(=O)Nc3ccccc3Br)n12 | -7.45
O=C(Nc1cc(S(=O)(=O)N2CCOCC2)ccc1N1CCOCC1)C1CCCO1 (stereo not shown) | -3.99
COc1ccccc1CNC(=O)C1CCN(c2ncnc3c2nc2n3CCCCC2)CC1 | 6.69
O=C(O)C1=C[C@@H](C2CC2)C[C@@H](OCc2ccc(CO)cc2)O1 | 21.4
O=C(NCCc1ccc(F)cc1)c1cc([N+](=O)[O-])ccc1N1CCOCC1 | -71.4
CCS(=O)(=O)C1=NSC2=NC(=O)/C(=C\c3ccc(OC(=O)c4ccco4)c(OC)c3)C(=N)N21 | 8.51
Oc1ccccc1N=N/C(=N/Nc1ccccc1O)c1ccccc1 | 8.83
COc1ccc(C(=O)C2CCCN(C(=O)c3cccnc3OC)C2)cc1F (stereo not shown) | -4.56
NC(=O)NCCN1CCN(c2ncc(C(F)(F)F)cc2Cl)CC1 | -33.7
O=C1c2ccccc2NC2(CCCC2)N1N=C1CCCC1 | -12.2
